Source: PubChem BioAssay (NCATS)
A number with no mark means an inactive call. Results filed as inconclusive are left out. Entries that show only a call come without a potency. Active and inactive are the calls of the source. Unless noted, the call rests on the fitted dose curve; in most records, active means well fitted curve in the direction sought with a large enough effect; inconclusive means small, poorly fitted or top-dose-only effect, or another doubt; inactive means no such curve, though single readings can be large; an effect the other way counts as inactive or inconclusive.

Legend:
[1] = target: Cytochrome P450 1A2 (Homo sapiens) (UniProt P05177); assay: p450-cyp1a2 (AID 410; calls by dose curve; further: potency means the concentration at half of the fitted maximal effect)
Sequence of Cytochrome P450 1A2 (Homo sapiens) (P05177 whole entry, looked up): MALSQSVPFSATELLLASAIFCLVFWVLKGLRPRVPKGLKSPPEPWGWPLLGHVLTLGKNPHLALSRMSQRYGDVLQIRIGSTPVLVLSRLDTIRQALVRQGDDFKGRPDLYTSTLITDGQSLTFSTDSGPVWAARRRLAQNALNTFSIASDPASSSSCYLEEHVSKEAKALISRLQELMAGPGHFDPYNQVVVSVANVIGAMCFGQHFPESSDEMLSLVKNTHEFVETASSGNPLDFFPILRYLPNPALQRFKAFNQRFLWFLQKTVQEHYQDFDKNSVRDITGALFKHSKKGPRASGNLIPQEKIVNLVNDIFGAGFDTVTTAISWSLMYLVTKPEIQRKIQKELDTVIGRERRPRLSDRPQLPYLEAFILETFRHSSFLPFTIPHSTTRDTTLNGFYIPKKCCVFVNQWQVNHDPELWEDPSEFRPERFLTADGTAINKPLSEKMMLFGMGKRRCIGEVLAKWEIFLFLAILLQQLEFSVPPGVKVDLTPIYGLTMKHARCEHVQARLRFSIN
Method in brief: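 Luminescent demethylation readout: Luciferin-ME (100uM, equal to Km) turned over by 20nM CYP1A2 for 60 min at room temperature after NADPH regeneration addition, following 10 min compound preincubation. Normalization used 57 uM furafylline as full inhibition.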

[2] = Stat Signaling Pathway (AID 446; active means well fitted curve in either direction with a large enough effect, not every such curve was filed as active;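 further: ME-180 cervical cancer cells given 40 pM IL-6 alongside compound; SIE-controlled beta-lactamase reporter measured as 460/530 nm FRET emission ratio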)
Method in brief: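 Normalization used AC90 stimulation (300 pM IL-6) and AC90 inhibition (125 nM pan-JAK inhibitor at 40 pM IL-6). The underlying signal is SIE-driven beta-lactamase in ME-180 cells after 5 h IL-6 exposure with compound.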

[3] = target: Glucocorticoid receptor (Homo sapiens) (UniProt P04150); assay: GR-GFP Redistribution (AID 450;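 active means compounds whose dose series gives a full or clear partial fitted curve of increased nuclear translocation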; further: potency means the concentration at half of the fitted maximal effect); details: U2OS GR-GFP nuclear translocation, laser cytometry, 2 h
Sequence of Glucocorticoid receptor (Homo sapiens) (P04150 whole entry, looked up, the tested form may be a part): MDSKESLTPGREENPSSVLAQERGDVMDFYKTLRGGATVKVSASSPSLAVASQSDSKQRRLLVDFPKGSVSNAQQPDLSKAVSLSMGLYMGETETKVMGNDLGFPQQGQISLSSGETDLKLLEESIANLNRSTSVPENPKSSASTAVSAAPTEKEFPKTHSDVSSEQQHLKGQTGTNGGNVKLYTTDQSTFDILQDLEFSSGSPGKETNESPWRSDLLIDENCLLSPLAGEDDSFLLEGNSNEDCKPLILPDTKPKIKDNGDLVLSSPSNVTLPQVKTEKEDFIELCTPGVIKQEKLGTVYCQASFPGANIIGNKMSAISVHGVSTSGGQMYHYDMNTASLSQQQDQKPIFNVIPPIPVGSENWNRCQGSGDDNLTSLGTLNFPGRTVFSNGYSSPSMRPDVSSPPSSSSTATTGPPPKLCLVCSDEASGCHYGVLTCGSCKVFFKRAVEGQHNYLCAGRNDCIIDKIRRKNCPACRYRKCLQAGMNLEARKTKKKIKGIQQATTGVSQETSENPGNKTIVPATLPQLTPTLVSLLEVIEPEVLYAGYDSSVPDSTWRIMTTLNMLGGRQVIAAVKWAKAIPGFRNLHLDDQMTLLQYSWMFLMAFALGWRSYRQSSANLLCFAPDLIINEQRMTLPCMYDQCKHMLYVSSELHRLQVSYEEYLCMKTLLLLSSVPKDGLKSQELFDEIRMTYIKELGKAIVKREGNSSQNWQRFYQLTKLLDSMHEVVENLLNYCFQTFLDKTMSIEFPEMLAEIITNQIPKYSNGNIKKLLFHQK

[4] = target: Glucocorticoid receptor (Homo sapiens) (UniProt P04150); assay: GR-EFC Redistribution (AID 451; calls by dose curve; further: potency means the concentration at half of the fitted maximal effect); details: CHO-K1 GR-EFC translocation, beta-gal luminescence, 2 h
Method in brief: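 CHO-K1 cells stably expressing nuclear-localized β-gal enzyme acceptor and GR fused C-terminally to the enzyme donor fragment; ligand-driven nuclear translocation restores β-gal by complementation. Compounds titrated up to 46 uM final, 2 h at 37 °C; luminescence read.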

[5] = target: Mitogen-activated protein kinase 10 (Mus musculus) (UniProt Q61831); assay: JNK3 AlphaScreen Assay (AID 530; active means well fitted curve in either direction with a large enough effect, not every such curve was filed as active;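 further: kinase came from lysate of stimulated human HepG2 cells; signal reports phosphorylation of biotinylated GST-cJun 1-79 at Ser73 with 10 µM ATP; series mostly up to about 57 µM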)
Method in brief: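 Phosphorylation of biotinylated GST-cJun(1-79) at Ser73 is measured by AlphaScreen proximity luminescence. Enzyme is JNK3 in HepG2 lysates activated with interleukin-1beta and tumor necrosis factor alpha; ATP is 10 uM final.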

[6] = target: 3',5'-cyclic-AMP phosphodiesterase 4B (Homo sapiens) (UniProt Q07343); assay: qHTS Assay for Inhibitors of PDE-IV (AID 607; active means well fitted activation curve with a large enough effect in the main read-out, with a control signal flat, not every such curve was filed as active)
Sequence of 3',5'-cyclic-AMP phosphodiesterase 4B (Homo sapiens) (Q07343 whole entry, looked up): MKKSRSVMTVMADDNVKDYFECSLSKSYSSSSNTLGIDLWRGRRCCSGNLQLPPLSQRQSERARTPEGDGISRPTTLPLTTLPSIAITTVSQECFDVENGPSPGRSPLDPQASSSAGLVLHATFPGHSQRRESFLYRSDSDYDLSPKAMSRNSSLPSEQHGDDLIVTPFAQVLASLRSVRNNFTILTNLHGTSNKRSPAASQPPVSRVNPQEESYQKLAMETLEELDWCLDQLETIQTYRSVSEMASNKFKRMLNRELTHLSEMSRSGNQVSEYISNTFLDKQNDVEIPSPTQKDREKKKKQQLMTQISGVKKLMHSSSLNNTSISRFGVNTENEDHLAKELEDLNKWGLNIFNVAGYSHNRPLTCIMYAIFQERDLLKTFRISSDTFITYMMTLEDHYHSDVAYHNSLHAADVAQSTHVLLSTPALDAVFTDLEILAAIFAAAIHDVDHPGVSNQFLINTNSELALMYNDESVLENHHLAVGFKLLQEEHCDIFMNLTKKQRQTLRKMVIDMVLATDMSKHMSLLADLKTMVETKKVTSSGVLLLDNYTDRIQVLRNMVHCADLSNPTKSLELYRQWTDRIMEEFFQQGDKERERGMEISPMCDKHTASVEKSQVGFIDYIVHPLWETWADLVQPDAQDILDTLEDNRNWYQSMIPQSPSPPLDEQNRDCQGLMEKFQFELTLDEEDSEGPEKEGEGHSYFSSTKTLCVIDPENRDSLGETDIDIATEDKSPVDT
Method in brief: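 HEK293 ACTOne cells with CNG channel (1000/well), endogenous PDE4; membrane potential dye, compounds up to 22.9 uM final. Fluorescence Ex 535/Em 590; RO 20-1724 (100 uM final) as reference.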

[7] = target: Guanine nucleotide-binding protein G(i) subunit alpha-1 (Homo sapiens) (UniProt P63096); assay: qHTS Assay for Inhibitors of RGS12 GoLoco Motif Activity (Green Fluorophore) (AID 879);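 further: negative values mean loss of peptide binding seen as reduced polarization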
Method in brief: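 A drop in FITC polarization marked displacement of the FITC-tagged RGS12 GoLoco peptide (10 nM) from Gαi1 (50 nM). Compounds were incubated 10 min at room temperature in Tris pH 7.5 buffer containing 150 mM NaCl, 0.1 mM GDP and 0.05% NP40; unlabeled peptide titration served as control.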

[8] = target: Cytochrome P450 2C9 (Homo sapiens) (UniProt P11712); assay: qHTS Assay for Inhibitors and Substrates of Cytochrome P450 2C9 (AID 883); further: nearly all actives have a fitted effect of over 60% in size
Sequence of Cytochrome P450 2C9 (Homo sapiens) (P11712 whole entry, looked up): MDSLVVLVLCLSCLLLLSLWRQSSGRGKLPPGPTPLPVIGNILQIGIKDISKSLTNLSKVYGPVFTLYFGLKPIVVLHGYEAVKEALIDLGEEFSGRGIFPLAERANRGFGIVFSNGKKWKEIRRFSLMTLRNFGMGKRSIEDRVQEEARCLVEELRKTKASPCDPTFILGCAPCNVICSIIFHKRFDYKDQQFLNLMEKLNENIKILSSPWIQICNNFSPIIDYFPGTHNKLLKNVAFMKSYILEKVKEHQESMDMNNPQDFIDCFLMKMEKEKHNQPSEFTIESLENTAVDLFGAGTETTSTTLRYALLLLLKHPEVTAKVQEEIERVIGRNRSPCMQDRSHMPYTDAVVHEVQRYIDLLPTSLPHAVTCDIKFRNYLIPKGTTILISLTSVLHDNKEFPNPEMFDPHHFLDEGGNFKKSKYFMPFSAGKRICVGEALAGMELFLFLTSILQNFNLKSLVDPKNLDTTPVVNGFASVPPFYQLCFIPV
Method in brief: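 CYP2C9 deoxyluciferin hydroxylation, 37C, 60 min with NADPH regeneration; 10nM enzyme, 100uM Luciferin-H (KM). Glo detection reagent stopped reaction; luminescence normalized to sulphaphenazole (57uM) full inhibition.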

[9] = target: Cytochrome P450 3A4 (Homo sapiens) (UniProt P08684); assay: qHTS Assay for Activators of Cytochrome P450 3A4 (AID 885); further: nearly all actives have a fitted effect of over 65% in size
Method in brief: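 Human CYP3A4 dealkylates Luciferin-PPXE to luciferin, which luciferase detection converts to light. Substrate was at its KM (25uM), buffer 200mM KPO4, reaction 60 min at RT.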

[10] = target: Cytochrome P450 2D6 (Homo sapiens) (UniProt P10635); assay: qHTS Assay for Inhibitors and Substrates of Cytochrome P450 2D6 (AID 891); further: potency means the concentration at half of the fitted maximal effect; nearly all actives have a fitted effect of over 60% in size
Method in brief: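 Luminescent read-out of luciferin formed by 5 nM human CYP2D6 demethylating 30 uM Luciferin-ME EGE (Km level) over 60 min at room temperature after NADPH regeneration addition. Data normalized to full inhibition by 1.43 uM quinidine.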

[11] = qHTS Assay for Identification of Small Molecule Agonists for Hypoxia Response Element Signaling Pathway (AID 914; active means well fitted activation curve with a large enough effect in the signal ratio, with a control signal flat, not every such curve was filed as active; the % refers to the signal ratio); details: ME-180 (cervical carcinoma) HRE-bla reporter, beta-lactamase ratio, CoCl2, 17 h; activation: hits give high values
Method in brief: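 HRE-bla ME-180 cells with beta-lactamase reporter under hypoxia response element, compounds with EC50 CoCl2 for 17 hours at 37 C. CCF4 substrate, 460nm/530nm emission ratio gave %Activity; AC50 from titration series.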

[12] = qHTS Assay for Identification of Small Molecule Agonists for Thrombopoietin (TPO) Signaling Pathway (AID 917)
Method in brief: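 Quantitative HTS for pathway activators: compounds were pin-transferred onto IL-3-starved Ba/F3 cells expressing human TPO receptor, TPO was added at its EC50 (26 pM final), and after 24 hrs at 37 C reporter luciferase was measured.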

[13] = target: Muscarinic acetylcholine receptor M1 (Rattus norvegicus) (UniProt P08482); assay: qHTS Assay for Antagonists of Acetylcholine Muscarinic M1 Receptor: Kinetic Measurement of Intracellular Calcium Response (AID 943); further: potency means the concentration at half of the fitted maximal effect; nearly all actives have a fitted effect of over 75% in size
Method in brief: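 Antagonism measured as reduction of carbachol-evoked (EC80, 100 nM final) calcium flux in rat M1-CHO cells after 10 min compound exposure. Fluo-4 signal read kinetically; ratio of maximal to basal fluorescence.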

[14] = target: Pyruvate kinase (Leishmania mexicana) (UniProt Q27686); assay: qHTS Validation Assay for Inhibitors of Leishmania Mexicana Pyruvate Kinase (AID 945)
Sequence of Pyruvate kinase (Leishmania mexicana) (Q27686 2-499 E452W): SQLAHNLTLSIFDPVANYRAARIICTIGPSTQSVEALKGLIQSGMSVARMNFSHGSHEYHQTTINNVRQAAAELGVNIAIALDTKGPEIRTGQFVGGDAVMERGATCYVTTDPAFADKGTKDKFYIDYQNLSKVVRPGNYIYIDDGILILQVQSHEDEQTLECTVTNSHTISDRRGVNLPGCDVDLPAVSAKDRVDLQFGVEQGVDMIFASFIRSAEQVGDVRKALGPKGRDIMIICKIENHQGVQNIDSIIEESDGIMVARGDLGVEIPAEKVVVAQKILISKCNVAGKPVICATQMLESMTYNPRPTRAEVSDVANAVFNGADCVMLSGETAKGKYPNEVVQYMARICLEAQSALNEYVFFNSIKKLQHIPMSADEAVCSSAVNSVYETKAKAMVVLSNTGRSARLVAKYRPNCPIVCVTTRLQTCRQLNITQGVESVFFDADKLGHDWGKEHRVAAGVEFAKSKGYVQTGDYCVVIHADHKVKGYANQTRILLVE
Method in brief: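 Eight-point qHTS titrations in triplicate, data normalized to DMSO neutral control. Reaction: 0.2 nM LmPYK E451W mutant, 0.5 mM PEP, 0.1 mM ADP, 7 mM MgCl2, pH 7.2, one hour at room temperature; luminescent ATP detection.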

[15] = target: Pyruvate kinase PKM (Homo sapiens) (UniProt P14618); assay: qHTS Assay for Activators of Human Muscle Pyruvate Kinase (AID 954; active means well fitted curve in the direction sought with a large enough effect, not every such curve was filed as active)
Sequence of Pyruvate kinase PKM (Homo sapiens) (P14618 whole entry, looked up): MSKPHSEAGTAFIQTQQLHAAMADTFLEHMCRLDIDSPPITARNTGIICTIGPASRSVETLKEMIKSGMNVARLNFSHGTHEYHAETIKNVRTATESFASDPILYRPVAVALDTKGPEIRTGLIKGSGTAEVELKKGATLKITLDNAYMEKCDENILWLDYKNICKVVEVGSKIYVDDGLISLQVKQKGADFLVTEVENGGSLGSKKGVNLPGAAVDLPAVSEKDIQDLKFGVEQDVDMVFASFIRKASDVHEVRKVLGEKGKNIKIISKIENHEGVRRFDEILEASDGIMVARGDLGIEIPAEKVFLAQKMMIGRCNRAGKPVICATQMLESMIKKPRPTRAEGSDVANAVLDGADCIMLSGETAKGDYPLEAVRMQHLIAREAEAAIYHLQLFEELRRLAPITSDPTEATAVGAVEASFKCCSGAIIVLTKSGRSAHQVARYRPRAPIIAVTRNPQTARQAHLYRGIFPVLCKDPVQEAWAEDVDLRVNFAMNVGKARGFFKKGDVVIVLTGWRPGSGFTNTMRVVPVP
Method in brief: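 Compound pinned into substrate mix (0.5 mM PEP, 0.1 mM ADP), then 0.1 nM PKM2 added; 1 h, RT. Stop/detection luciferase reagent added, luminescence read. Normalized to no-inhibition and no-enzyme or reference-inhibitor controls.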

[16] = target: Alpha-galactosidase A (Homo sapiens) (UniProt P06280); assay: Counterscreen for Glucocerebrosidase Inhibitors: qHTS Assay for Human alpha-Galactosidase at pH 4.5 (AID 992)
Method in brief: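 Steps: enzyme (2 nM final), then compound across 0.7 nM to 77 uM, then 80 uM fluorogenic galactopyranoside substrate; incubate 20 min at room temperature; quench at pH 10; measure fluorescence at 365/440 nm.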

[17] = target: alpha-glucosidase (Oryza sativa, rice) (UniProt Q653V4); assay: Counterscreen for Glucocerebrosidase Inhibitors: qHTS Assay for Rice alpha-Glucosidase at pH 5.0 (AID 997)
Method in brief: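 Endpoint fluorogenic assay at pH 5.0: compounds (0.7 nM to 77 uM) titrated against 4 nM rice enzyme and 400 uM 4-MU-alpha-glucoside for 20 min at room temperature; NaOH/glycine stop, read ex 365/em 440 nm, Hill-fitted AC50.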

[18] = Counterscreen for APE1 Inhibitors: Fluorescent Dye Displacement Validation Assay (AID 1707)
Method in brief: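 Reaction mixture of 250 nM Thiazole Orange and 50 nM double-stranded abasic-site DNA was dispensed, compounds were pin-transferred, and fluorescence was read at endpoint (480 nm ex, 540 nm em). Reduced fluorescence indicated dye displacement by DNA binding.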

[19] = target: Endonuclease 4 (Escherichia coli (strain K12)) (UniProt P0A6C1); assay: Counterscreen for APE1 Inhibitors: qHTS Validation Assay for Inhibitors of Endonuclease IV (AID 1708)
Method in brief: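 Enzyme (2 nM) + compound, 15 min RT; add 50 nM TAMRA/BHQ-2 THF-site dsDNA; kinetic read ex525/em598, 3 reads/60 s; activity = read 3 − read 1. Buffer Tris pH 7.5, 50 mM NaCl, 2 mM MgCl2, DTT, Tween-20.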

[20] = qHTS for differential inhibitors of proliferation of Plasmodium falciparum line 7G8 (AID 1815);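 further: potency means the concentration at half of the fitted maximal effect; parasite growth measured after three days of incubation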
[21] = qHTS for differential inhibitors of proliferation of Plasmodium falciparum line GB4 (AID 1816); details: Potency: Plasmodium falciparum GB4 proliferation inhibition;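 further: potency means the concentration at half of the fitted maximal effect; parasite growth measured after 72 h incubation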
[22] = qHTS for differential inhibitors of proliferation of Plasmodium falciparum line 3D7 (AID 1876); further: potency means the concentration at half of the fitted maximal effect
[23] = qHTS for differential inhibitors of proliferation of Plasmodium falciparum line W2 (AID 1883); details: Potency: Plasmodium falciparum W2 proliferation inhibition;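 further: potency means the concentration at half of the fitted maximal effect; parasites grown with compound for 72 h before lysis and staining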
[24] = target: Ferritin light chain (Equus caballus) (UniProt P02791); assay: qHTS Validation Assay for Identification of Novel General Anesthetics (AID 2323); further: series mostly up to about 77 µM
Method in brief: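 Apoferritin from horse spleen (10 uM) was mixed with 1-aminoanthracene at 50% saturation in PBS, then compounds were added. After 10 min at room temperature, fluorescence was read (ex 380 nm, em 535 nm) and normalized to free-probe and complex controls.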

[25] = target: ATP-dependent DNA helicase Q1 (Homo sapiens) (UniProt P46063); assay: qHTS Validation Assay for Inhibitors of RecQ-Like Dna Helicase 1 (RECQ1) (AID 2353)
Method in brief: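 RECQ1T1 50 nM; forked duplex (20 bp + 30-nt ss tails) 200 nM, ATP 2 mM final; pH 8.0, 2 mM MgCl2, 2.5 ug/ml poly(dI-dC); 15 min compound preincubation; discontinuous kinetic read over 2 h at RT.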

[26] = target: RecQ-like DNA helicase BLM (Homo sapiens) (UniProt P54132); assay: qHTS Validation Assay for Inhibitors of Bloom's syndrome helicase (BLM) (AID 2364)
Sequence of RecQ-like DNA helicase BLM (Homo sapiens) (P54132 whole entry, looked up): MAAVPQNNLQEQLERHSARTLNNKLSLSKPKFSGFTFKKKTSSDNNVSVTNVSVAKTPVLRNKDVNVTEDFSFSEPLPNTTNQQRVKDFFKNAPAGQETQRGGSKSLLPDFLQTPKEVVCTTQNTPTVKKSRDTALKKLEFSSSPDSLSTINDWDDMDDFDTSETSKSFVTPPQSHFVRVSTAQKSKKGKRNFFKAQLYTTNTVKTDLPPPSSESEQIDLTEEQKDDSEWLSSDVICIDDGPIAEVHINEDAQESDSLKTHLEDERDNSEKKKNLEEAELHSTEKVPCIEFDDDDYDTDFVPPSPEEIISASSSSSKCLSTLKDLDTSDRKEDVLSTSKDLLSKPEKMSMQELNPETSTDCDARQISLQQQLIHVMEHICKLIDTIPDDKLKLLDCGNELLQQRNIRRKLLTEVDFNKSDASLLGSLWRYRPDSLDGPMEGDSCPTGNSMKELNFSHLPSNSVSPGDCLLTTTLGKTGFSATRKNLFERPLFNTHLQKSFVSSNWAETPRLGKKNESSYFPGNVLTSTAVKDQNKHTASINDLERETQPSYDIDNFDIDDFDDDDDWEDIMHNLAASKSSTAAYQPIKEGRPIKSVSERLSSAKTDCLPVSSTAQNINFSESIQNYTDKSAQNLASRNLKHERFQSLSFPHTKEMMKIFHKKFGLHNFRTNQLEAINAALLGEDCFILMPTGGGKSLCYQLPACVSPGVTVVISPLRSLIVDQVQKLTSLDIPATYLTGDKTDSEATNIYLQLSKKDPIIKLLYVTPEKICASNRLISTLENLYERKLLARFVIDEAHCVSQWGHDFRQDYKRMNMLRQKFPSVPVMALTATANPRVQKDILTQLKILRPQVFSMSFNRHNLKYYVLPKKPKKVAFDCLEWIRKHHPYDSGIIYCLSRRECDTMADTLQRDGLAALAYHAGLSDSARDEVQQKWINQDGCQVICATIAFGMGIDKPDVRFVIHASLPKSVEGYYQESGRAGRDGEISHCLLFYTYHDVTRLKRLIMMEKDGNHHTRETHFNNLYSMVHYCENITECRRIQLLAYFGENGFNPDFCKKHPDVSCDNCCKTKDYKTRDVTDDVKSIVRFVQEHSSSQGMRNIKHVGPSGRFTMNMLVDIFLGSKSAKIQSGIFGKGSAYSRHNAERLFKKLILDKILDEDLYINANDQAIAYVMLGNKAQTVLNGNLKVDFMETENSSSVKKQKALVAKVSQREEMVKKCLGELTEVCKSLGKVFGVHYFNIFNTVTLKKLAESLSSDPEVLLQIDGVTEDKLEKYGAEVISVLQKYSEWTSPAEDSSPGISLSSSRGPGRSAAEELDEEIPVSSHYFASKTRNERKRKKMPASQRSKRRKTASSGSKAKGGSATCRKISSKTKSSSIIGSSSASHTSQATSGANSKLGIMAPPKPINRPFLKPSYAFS
Method in brief: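 BLM 50 nM in 25 mM Tris-HCl pH 8.0, 5 mM NaCl, 2 mM MgCl2, 1 mM DTT, 0.01% Tween-20, 2.5 ug/ml poly(dI-dC); 15 min cpd preinc, RT. Start: 200 nM forked DNA + 2 mM ATP (final). TAMRA read, 2 reads 2 h apart.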

[27] = Validation screen for small molecules that induce DNA re-replication in MCF 10A normal breast cells (AID 463097); further: nearly all actives have a fitted effect of over 60% in size
Method in brief: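 DNA re-replication was detected as a rise in nuclei with elevated Hoechst fluorescence after a 48 hr compound exposure of MCF 10A cells at 37 C.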

[28] = Quantitative high throughput screen for delayed death inhibitors of the malarial parasite plastid, 48 hour incubation (AID 488752); further: nearly all actives have a fitted effect of over 65% in size
Method in brief: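 One-generation (48 h) growth assay: a decrease in luciferase signal from an integrated reporter in P. falciparum-infected red cells (0.1% parasitemia, 2% hematocrit) after compound exposure at 37 C indicates parasite inhibition.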

[29] = target: M-phase phosphoprotein 8 (Homo sapiens) (UniProt Q99549); assay: qHTS Validation Assay for Inhibitors for MPP8 Chromodomain Interactions with Methylated Histone Tails (AID 488949);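 further: AlphaScreen signal from MPP8 chromodomain bound to biotinylated H3K9me3 peptide; top concentration of the series differs between compounds; nearly all actives have a fitted effect of over 55% in size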
Method in brief: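 Disruption of the preformed MPP8–trimethyl-H3K9 peptide complex (both 50 nM, 30 min, RT) is measured after 30 min compound exposure, using AlphaScreen proximity beads; aurintricarboxylic acid titration serves as plate control.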

[30] = target: Thyrotropin receptor (Homo sapiens) (UniProt P16473); assay: qHTS Assay for Antagonists of the Thyroid Stimulating Hormone Receptor (AID 488980); further: series mostly up to about 58 µM
Method in brief: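 Cells expressing human TSHR (HEK293) are dispensed in HBSS/HEPES containing 70 uM RO 20-1724, compound is added, then TSH at EC80 (4 nM final). Antibody in lysis buffer follows, 30 minutes at room temperature before HTRF detection.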

[31] = target: Thyrotropin-releasing hormone receptor (Homo sapiens) (UniProt P34981); assay: qHTS for Small Molecule Agonists and Allosteric Enhancers of Human TRH Receptor: Validation Screen for Agonists (AID 493127;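 active means calcium activation more than 3 SD above the typical response in the agonist read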;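 further: intracellular calcium rise by fluo-8 fluorescence before TRH EC20 addition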); details: TRH receptor agonist cell assay; at 2 µM; hits give high values
Method in brief: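 Compound-evoked intracellular calcium release in fluo-8-loaded TRHR cells, read kinetically on FDSS (Ex 480/Em 530, 1 s/cycle) after 23 nL pintool transfer. Agonist phase preceded 10 nM TRH EC20 addition.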

[32] = target: Galactokinase (Homo sapiens) (UniProt P51570); assay: qHTS Validation Assay for Inhibitors of Human Galactokinase (GALK) (AID 493189)
Method in brief: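 Compounds were pin-transferred into ATP buffer, then GALK-galactose mix was added (final 5 nM enzyme, 100 uM galactose, 35 uM ATP). After 1 h at room temperature, remaining ATP was measured luminescently.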

[33] = Validation screen for small molecules that induce DNA re-replication in SW480 colon adenocarcinoma cells (AID 504364)
Method in brief: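 Image-based DNA content read-out: Hoechst stain 40 min, total nuclear fluorescence intensity (ex 405 nm, em 500-530 nm) after 48 h compound exposure of 250 SW480 cells/well at 37 C, 5% CO2, versus DMSO vehicle.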

[34] = target: Voltage-gated inwardly rectifying potassium channel KCNH2 (Homo sapiens) (UniProt Q12809); assay: qHTS Assay for Small Molecule Inhibitors of the Human hERG Channel Activity (AID 588834);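 further: potency means the concentration at half of the fitted maximal effect; lower thallium flux fluorescence means stronger hERG block; nearly all actives have a fitted effect of over 50% in size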
Method in brief: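 Cells were infected with hERG-BacMam virus for 4 hrs at room temperature, grown overnight, then seeded at 2000/well. After dye loading and roughly 10 min compound treatment, thallium influx was triggered and fluorescence recorded.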

What does the source list for `CCCCN1CCC(COC(=O)c2cc(Cl)c(N)c3c2OCCO3)CC1`?
Potency [1]: 12.6 µM (active); outcome [2]: inactive; Potency [3]: > 46 µM; Potency [4]: > 46 µM; Potency [5]: inactive; Potency [6]: inactive; Potency [7]: inactive; Potency [8]: inactive; outcome [9]: inactive; Potency [10]: 1.26 µM (active); activation [11]: 7.22%; outcome [12]: inactive; Potency [13]: 5.62 µM (active); outcome [14]: inactive; outcome [15]: inactive; outcome [16]: inactive; outcome [17]: inactive; outcome [18]: inactive; Potency [19]: inactive; Potency [20]: 10 µM (active); Potency [21]: 12.6 µM (active); Potency [22]: 8.91 µM (active); Potency [23]: 7.08 µM (active); outcome [24]: inactive; outcome [25]: inactive; Potency [26]: inactive; Potency [27]: inactive; Potency [28]: inactive; Potency [29]: inactive; outcome [30]: inactive; activation [31]: 1.19%; outcome [32]: inactive; Potency [33]: inactive; Potency [34]: 2.24 µM (active)
